# PubChem BioAssay (NCATS)
# Results filed as inconclusive are left out. Entries that show only a call come without a potency. Calls of active or inactive are those of the source. Calls come from the whole dose curve; as a rule, active = well fitted curve in the direction sought with a large enough effect; inconclusive = small, poorly fitted or top-dose-only effect, or another doubt; inactive = no such curve, though single readings can be large; an effect the other way counts as inactive or inconclusive.
# Columns and labels:
# [1] = system: Zika virus NS2B-NS3 protease; test: Primary screen GU AMC qHTS for Zika virus inhibitors (AID 1347154); note: nearly all actives have a fitted effect of over 70% in size; note: potency is the fitted concentration of half-maximal effect
# Outline: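 Unlinked Zika NS2B hydrophilic domain/NS3 protease domain noncovalent complex (25 nM final) in 10 mM Tris-HCl pH 8.0, 0.01% Tween 20, with AMC peptide substrate. Fluorescence (ex 340, em 450 nm) change over 15 min, room temperature; percent inhibition fitted to 4-parameter Hill equation.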
# [2] = system: Zika virus NS2B-NS3 protease (unlinked complex); test: Primary screen GU Rhodamine qHTS for Zika virus inhibitors: Unlinked NS2B-NS3 protease assay (AID 1347159); note: nearly all actives have a fitted effect of over 60% in size; note: potency is the fitted concentration of half-maximal effect
# Outline: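 Compounds, tested up to 114 microM, were incubated for 15 minutes with 25 nM unlinked NS2B-NS3 protease at pH 8.0. Cleavage of 1.5 microM Rhodamine110 substrate was then followed by fluorescence for 15 minutes.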
# [3] = system: Zika virus NS2B-NS3 protease (linked construct); test: Primary screen NINDS Rhodamine qHTS for Zika virus inhibitors (AID 1347160); note: nearly all actives have a fitted effect of over 55% in size; note: potency is the fitted concentration of half-maximal effect
# Outline: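 Percent inhibition, normalized to uninhibited and enzyme-free controls, is fitted to a 4-parameter Hill equation. Fluorescence change comes from a 15-min cleavage of 1.5 microM bis-peptide Rhodamine110 substrate by 25 nM linked NS2B-NS3 at room temperature.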
# [4] = Confirmatory screen GU Rhodamine qHTS for Zika virus inhibitors qHTS (AID 1347157); note: nearly all actives have a fitted effect of over 70% in size
# Outline: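 Enzyme 25 nM in Tris-HCl pH 8.0 + 0.01% Tween 20; compounds up to 114 microM, 15 min RT dark; + Rhod110 substrate 1.5 microM; read t0 and 15 min; delta fluorescence → % inhibition → 4-parameter Hill fit.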
# [5] = Confirmatory screen NINDS Rhodamine qHTS for Zika virus inhibitors (AID 1347161);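 note: purified Zika NS2B-NS3 protease with linked NS2B cofactor domain and Rhodamine110 peptide substrate; series mostly up to about 110 µM; nearly all actives have a fitted effect of over 60% in size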
# Outline: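 Purified NS2B-NS3 protease with the NS2B hydrophilic domain joined by a flexible linker (25 nM) in 10 mM Tris-HCl pH 8.0, 0.01% Tween 20, preincubated 15 min at RT with compound; Rhodamine110 peptide substrate 1.5 µM; fluorescence change over 15 min; 4-parameter Hill fit.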
# [6] = target: Lysine-specific demethylase 5B (Homo sapiens) (UniProt Q9UGL1); test: Optimization screen for KDM5B Histone Demethylases FDH coupled qHTS against the LOPAC library (AID 1347166)
# Outline: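 KDM5BDeltaAP (200nM final) preincubated 10 min with compound, then 12.5uM H3K4Me3, 25uM a-ketoglutarate, ascorbate, Fe(II), NAD+ and FDH added; 50mM HEPES pH 7.5, 0.01% Tween-20. NADH fluorescence (340/450 nm) change over 30 min, room temperature.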
# Lysine-specific demethylase 5B (Homo sapiens), sequence (Q9UGL1 whole entry, looked up): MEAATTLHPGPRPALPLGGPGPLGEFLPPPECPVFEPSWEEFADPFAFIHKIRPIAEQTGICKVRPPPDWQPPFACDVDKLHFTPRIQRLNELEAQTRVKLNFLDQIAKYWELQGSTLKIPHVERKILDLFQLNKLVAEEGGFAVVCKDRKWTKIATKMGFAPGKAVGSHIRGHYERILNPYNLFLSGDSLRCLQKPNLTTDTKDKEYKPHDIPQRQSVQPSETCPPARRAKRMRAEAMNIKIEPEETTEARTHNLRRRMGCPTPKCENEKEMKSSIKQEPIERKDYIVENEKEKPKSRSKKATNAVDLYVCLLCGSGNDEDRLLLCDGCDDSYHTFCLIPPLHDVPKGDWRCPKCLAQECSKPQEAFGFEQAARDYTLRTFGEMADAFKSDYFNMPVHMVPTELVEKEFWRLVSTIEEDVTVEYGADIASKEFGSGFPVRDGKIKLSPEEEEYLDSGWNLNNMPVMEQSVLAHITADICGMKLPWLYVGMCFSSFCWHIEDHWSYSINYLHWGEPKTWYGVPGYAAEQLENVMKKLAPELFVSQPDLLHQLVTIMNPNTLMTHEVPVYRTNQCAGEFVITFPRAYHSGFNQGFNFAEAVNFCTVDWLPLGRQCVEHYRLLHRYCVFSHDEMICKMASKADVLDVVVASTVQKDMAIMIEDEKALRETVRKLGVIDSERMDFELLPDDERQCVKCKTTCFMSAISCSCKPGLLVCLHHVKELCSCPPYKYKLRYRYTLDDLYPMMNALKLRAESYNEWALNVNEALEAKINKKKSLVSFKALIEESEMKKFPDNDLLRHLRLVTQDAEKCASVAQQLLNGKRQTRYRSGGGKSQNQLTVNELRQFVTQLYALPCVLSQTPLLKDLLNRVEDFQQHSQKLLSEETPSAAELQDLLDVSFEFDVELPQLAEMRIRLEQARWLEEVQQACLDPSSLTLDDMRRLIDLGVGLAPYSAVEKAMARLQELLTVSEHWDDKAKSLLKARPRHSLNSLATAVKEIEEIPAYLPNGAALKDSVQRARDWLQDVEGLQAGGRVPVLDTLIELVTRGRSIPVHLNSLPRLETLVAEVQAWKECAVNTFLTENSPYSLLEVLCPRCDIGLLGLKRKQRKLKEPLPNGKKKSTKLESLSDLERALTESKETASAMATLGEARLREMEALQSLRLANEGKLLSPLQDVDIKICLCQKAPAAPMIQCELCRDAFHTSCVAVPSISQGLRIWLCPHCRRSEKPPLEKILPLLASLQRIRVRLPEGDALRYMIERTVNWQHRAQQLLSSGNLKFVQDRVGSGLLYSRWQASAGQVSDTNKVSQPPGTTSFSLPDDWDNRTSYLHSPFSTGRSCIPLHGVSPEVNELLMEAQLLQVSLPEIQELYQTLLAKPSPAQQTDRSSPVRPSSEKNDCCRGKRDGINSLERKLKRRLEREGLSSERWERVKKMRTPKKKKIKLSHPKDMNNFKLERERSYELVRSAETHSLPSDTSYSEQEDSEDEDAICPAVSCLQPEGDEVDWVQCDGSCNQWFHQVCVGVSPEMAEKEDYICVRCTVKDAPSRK
smiles,measurement,setting,value
Cc1ccccc1-n1c(Cn2ncc3c(N)ncnc32)nc2cccc(C)c2c1=O,Potency,[1],inactive
same,Potency,[2],inactive
same,Potency,[3],inactive
C[C@@H]1O[C@@H](O[C@@H]2C=C3CC[C@@H]4[C@@H](CC[C@]5(C)[C@H](c6ccc(=O)oc6)CC[C@@]45O)[C@@]3(C)CC2)[C@H](O)[C@H](O)[C@H]1O,Potency,[1],inactive
Cc1c(N)nc([C@H](CC(N)=O)NC[C@@H](N)C(N)=O)nc1C(=O)N[C@H](C(=O)N[C@@H](C)[C@H](O)[C@@H](C)C(=O)N[C@@H](C(=O)NCCc1nc(-c2nc(C(=O)NCCC[S+](C)C)cs2)cs1)[C@@H](C)O)C(O[C@H]1O[C@H](CO)[C@H](O)[C@@H](O)[C@@H]1O[C@H]1O[C@H](CO)[C@@H](O)[C@H](OC(N)=O)[C@H]1O)c1cnc[nH]1 (some centres undefined),Potency,[1],inactive
CC1(N2CCC(n3c([C@@H]4CCCNC4)nc4ccccc43)CC2)CCCCCCC1,Potency,[1],inactive
same,Potency,[2],inactive
same,Potency,[3],inactive
CC(C)[C@H]1C(=O)N[C@H](CO)Cc2c[nH]c3cccc(c23)N1C,Potency,[1],inactive
Nc1c(Cl)c(Cl)c(Cl)c(Cl)c1Cl,Potency,[1],inactive
same,Potency,[4],inactive
same,Potency,[5],inactive
CC(=O)O[C@@]12CO[C@H]1C[C@H](O)[C@@]1(C)C(=O)[C@H](O)C3=C(C)[C@@H](O)C[C@@](O)([C@@H](OC(=O)c4ccccc4)[C@@H]21)C3(C)C,Potency,[1],inactive
S=C(SSC(=S)N1CCCCC1)N1CCCCC1,Potency,[1],inactive
CCOC(=O)c1cncn1[C@H](C)c1ccccc1,Potency,[1],inactive
COCCOCCO,Potency,[1],inactive
Cc1nc(-c2ccc(-c3ccc(C(=O)N4CCc5cc6c(cc54)C4(CCN(C)CC4)CO6)cc3)c(C)c2)no1,Potency,[1],inactive
CN1CCN(c2ccc([N+](=O)[O-])c3no[n+]([O-])c23)CC1,Potency,[1],inactive
same,Potency,[2],inactive
same,Potency,[3],inactive
CCNC(=O)CC1N=C(c2ccc(Cl)cc2)c2cc(OC)ccc2-n2c(C)nnc21 (centres undefined),Potency,[1],inactive
same,Potency,[2],inactive
same,Potency,[3],inactive
CCCN1CCO[C@@H]2c3cc(O)ccc3OC[C@@H]21,Potency,[1],inactive
CC(N[C@H]1C[C@H]1c1ccccc1)c1ccc2c(c1)OCCO2 (some centres undefined),Potency,[1],inactive
same,Potency,[2],inactive
O=[N+]([O-])c1ccc([As](=O)(O)O)cc1,Potency,[1],inactive
O=C(Oc1ccc([N+](=O)[O-])cc1)N1CCN(Cc2cccc(Oc3ccccc3)c2)CC1,Potency,[1],inactive
same,Potency,[2],inactive
same,Potency,[3],inactive
CC[C@@]1(O)C(=O)OCc2c1cc1n(c2=O)Cc2cc3ccccc3nc2-1,Potency,[1],2.12 µM (active)
same,outcome,[6],inactive
CCCN(CCC)[C@@H]1CCc2ccc(O)cc2C1,Potency,[1],inactive
same,outcome,[6],inactive
O=c1[nH]c2ccc(Cl)cc2c(N[C@@H]2CN3CCC2CC3)c1-c1nc2ccccc2[nH]1,Potency,[1],inactive
same,Potency,[3],inactive
S=C(NC1CCCCC1)N1CCC(c2cnc[nH]2)CC1,Potency,[1],inactive
same,Potency,[2],inactive
same,Potency,[3],inactive
same,outcome,[6],inactive
CC(C)(C)NC[C@H](O)c1ccc(O)cc1Cl,Potency,[1],inactive
same,Potency,[3],inactive
NCCc1c[nH]c2ccc(O)cc12,Potency,[1],inactive
same,Potency,[3],inactive
same,outcome,[6],inactive
CC(=O)N(C)c1cccc(-c2ccnc3c(C(=O)c4cccs4)cnn23)c1,Potency,[1],21.5 µM (active)
same,Potency,[2],inactive
same,Potency,[3],inactive
same,Potency,[5],inactive
CC(=O)Nc1ccc(OC[C@](C)(O)C(=O)Nc2ccc([N+](=O)[O-])c(C(F)(F)F)c2)cc1,Potency,[1],inactive
same,Potency,[2],inactive
same,Potency,[3],inactive
O=C(N[C@H]1CN2CCC1CC2)c1ccc(Cl)cc1,Potency,[1],inactive
same,Potency,[2],inactive
same,Potency,[3],inactive
same,outcome,[6],inactive
Cc1[nH]nc2ccc(-c3cncc(OC[C@@H](N)Cc4c[nH]c5ccccc45)c3)cc12,Potency,[1],inactive
same,Potency,[2],inactive
same,Potency,[3],inactive
O=C(O)CNC(=O)c1c(O)c2ccccc2n(Cc2ccccc2)c1=O,Potency,[1],inactive
same,Potency,[2],12.6 µM (active)
same,Potency,[3],11.2 µM (active)
NC(CCP(=O)(O)O)C(=O)O (centres undefined),Potency,[1],inactive
same,outcome,[6],inactive
NCc1cc(=O)[nH]o1,Potency,[1],inactive
same,outcome,[6],inactive
CCc1c(C(=O)C(N)=O)c2c(OCC(=O)O)cccc2n1Cc1ccccc1,Potency,[1],inactive
same,Potency,[2],inactive
same,Potency,[3],inactive
